GLP-1R inv ag = qHTS of GLP-1 Receptor Inverse Agonists (Inhibition Mode); Glucagon-like peptide 1 receptor (Homo sapiens), P43220; HEK293 GLP-1R CRE-luciferase, luminescence, 24 h; GLP-1R form is constitutively active; Potency, µM (doses to about 38.3 µM), without a hit: at the top dose activity change, negative = inhibition, actives largely listed as inhibitors; actives 1.6% (n = 410,000); note: potency is the fitted concentration of half-maximal effect; % is set by controls: 0 for no effect and ±100 for the full control effect; nearly all actives have a fitted effect of over 55% in size
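HEK293 cells stably co-expressing constitutively active GLP-1R and a cAMP-responsive luciferase reporter were seeded in DMEM with 10% Nu serum, given compounds after 12 h, and incubated 24 h at 37 deg C. Luminescence was then read.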
HEK293 tox = qHTS of GLP-1 Receptor Inverse Agonists: Cytotox Screen | HEK293 cAMP-luciferase reporter cells, luminescence, 24 h | Potency, µM (top dose mostly 38.3 µM), for inactives: top-dose activity change, negative = inhibition, hits mostly inhibitors | actives 0.13% (n = 410,000) | AID 624418, 2012;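 note: loss of luciferase light is scored as toxicity; potency is the fitted concentration of half-maximal effect; % is set by controls: 0 for no effect and ±100 for the full control effect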
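To flag toxic compounds, the library was rerun on cells for 24 hr at 37 deg C and 5% CO2. Viability-linked luminescence was captured 12 min after adding luciferase detection reagent.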
TRHR enhancer = qHTS for Small Molecule Agonists and Allosteric Enhancers of Human TRH Receptor: Primary Screen for Enhancers; Thyrotropin-releasing hormone receptor (Homo sapiens), P34981; TRHR cells, fluo-8 calcium fluorescence, EC20 TRH enhancement; enhancement, % at 2 µM; AID 493056, 2011; actives 0.66% (n = 360,000); in the data active = enhancement above about 30%; note: 0% is about no effect
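Enhancer read-out: after compound pinning and an initial kinetic agonist-mode read, an EC20 of TRH (10 nM final) was injected and fluo-8 calcium signal (Ex 480/Em 530) followed at 1 s/cycle for 100 cycles in TRHR-expressing cells.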
GLP1R ag = qHTS of GLP-1 Receptor Agonists | Glucagon-like peptide 1 receptor (Homo sapiens), P43220 | HEK293 GLP-1R CRE-luciferase, luminescence, 4-6 h; cells express a hypersensitive GLP-1R form | Potency, µM (doses to about 45.6 µM), for inactives: top-dose activation, hits mostly activators | actives 0.007% (n = 380,000) | AID 624172, 2012; note: potency is the fitted concentration of half-maximal effect; % of control where 0% means no effect
PTHR1 agonist = qHTS for PTHR1 Agonists: Primary Screen | HEK293 GP2 PTHR1 cells, GloSensor cAMP luminescence, 1 h | Potency, µM (highest dose often 115 µM), without a hit: at the highest dose activation, actives largely listed as activators | actives 0.075% (n = 410,000) | AID 743266, 2014 | Parathyroid hormone/parathyroid hormone-related peptide receptor (Homo sapiens), Q03431; note: potency is the fitted concentration of half-maximal effect; nearly all actives have a fitted effect of over 55% in size
Target sequence (Q03431 whole entry, looked up): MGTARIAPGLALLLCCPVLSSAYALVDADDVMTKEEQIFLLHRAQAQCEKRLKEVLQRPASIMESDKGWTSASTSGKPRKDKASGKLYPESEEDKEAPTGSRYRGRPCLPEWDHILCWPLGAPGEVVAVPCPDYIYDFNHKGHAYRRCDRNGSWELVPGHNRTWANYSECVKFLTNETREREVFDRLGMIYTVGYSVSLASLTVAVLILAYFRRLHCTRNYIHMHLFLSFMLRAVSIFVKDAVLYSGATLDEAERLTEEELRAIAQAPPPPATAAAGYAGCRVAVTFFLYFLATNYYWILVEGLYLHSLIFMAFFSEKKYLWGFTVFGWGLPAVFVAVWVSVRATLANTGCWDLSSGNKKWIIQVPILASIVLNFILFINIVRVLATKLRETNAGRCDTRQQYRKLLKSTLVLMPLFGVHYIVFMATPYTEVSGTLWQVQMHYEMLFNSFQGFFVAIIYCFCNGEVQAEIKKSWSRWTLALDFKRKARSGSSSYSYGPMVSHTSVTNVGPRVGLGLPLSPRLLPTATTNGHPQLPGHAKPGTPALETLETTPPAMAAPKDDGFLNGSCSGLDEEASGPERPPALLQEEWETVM
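HEK-293-derived GP2 cells expressing PTHR1 and a GloSensor cAMP reporter, 3,000/well, plated overnight, given luciferin plus IBMX (each 0.5 mM as added) for 1 h at 37 °C, then compound for 1 h at 37 °C. Luminescence was read after 15 min at room temperature.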
TRHR agonist = qHTS for Small Molecule Agonists and Allosteric Enhancers of Human TRH Receptor: Primary Screen for Agonists; activation, % at 2 µM; actives 0.18% (n = 360,000); TRHR cells, calcium flux fluo-8, FDSS agonist mode; in the data active = activation above about 30%; note: 0% is about no effect
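TRHR-expressing cells loaded with fluo-8 calcium dye; 23 nL library compound pin-transferred, kinetic FDSS fluorescence (Ex 480/Em 530) recorded about 180 s for agonist-induced calcium release, before a 10 nM TRH EC20 addition for potentiator mode.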
Starred values were filed as active, the others as inactive; i = inactive; ? = inconclusive; . = no result shown; [ ] = another dose, or the depositor's remark. Shown are actives, neighbours in structure and some others; about 2.4% of the full set was active somewhere. Unless noted, calls come from the whole dose curve; as a rule, active = well fitted curve in the direction sought with a large enough effect; inconclusive = small, poorly fitted or top-dose-only effect, or another doubt; inactive = no such curve, though single readings can be large; an effect the other way counts as inactive or inconclusive.

SMILES | GLP-1R inv ag | HEK293 tox | TRHR enhancer | GLP1R ag | PTHR1 agonist | TRHR agonist
COc1ccc(Cl)cc1NC(=O)CN(C)C(=O)Cc1ccc2c(c1)CCC2 | ? | -1% | -2 | 11% | i | 0
O=C(CSc1nc(-c2ccccc2)c(-c2ccccc2)o1)N1CCCCC1 | 11µM* | 2% | . | -1% | -31% | .
Cc1ccc(OCCOC(=O)c2cc(S(=O)(=O)N3CCCCC3)ccc2N2CCOCC2)cc1 | -80% | ? | -2 | 2% | -26% | 0
CC(C)c1nn2c(=O)cc(COC(=O)c3ccccc3Cl)nc2s1 | ? | -6% | -2 | . | -26% | 0
O=C(O)CC(CC(=O)Nc1ccc(-n2ccc(C(F)(F)F)n2)cc1)c1ccccc1 (stereo not given) | -6% | 0% | 10 | 1% | -8% | 0
CCc1cc2c(cc3c(=O)n(CC(=O)NC(C)c4ccccc4)ncn32)s1 (stereo not given) | 20% | 15% | -4 | . | i | 0
O=C(CSc1nc(C2CC2)nc2ccccc12)Nc1ccccc1Cl | -1% | ? | 1 | 1% | -17% | 0
CCN(CC)CCCNC(=O)C(C)Sc1nc(-c2ccccc2)cc(C(F)(F)F)n1 (stereo not given) | 2.8µM* | 2% | 1 | 9% | i | 0
O=C1CCCc2ccccc2N1Cc1cccc(F)c1 | ? | 1% | 34* | 4% | -3% | -2
S=c1[nH]ncn1/N=C/c1ccc(N2CCOCC2)cc1 | -26% | -9% | 7 | -11% | -30% | 1
Cn1cc(/C=N/Nc2ccccc2)c2ccccc21 | 11µM* | -37% | 1 | -4% | i | 0
CN(C)c1ccc(N=Nc2nccs2)cc1 | ? | 11µM* | . | -2% | -38% | .
CCOc1cc(C(C(=O)NCC2CCCO2)N(C(=O)Cn2nnc3ccccc32)c2ccccc2C(C)=O)ccc1O (stereo not given) | 2% | -5% | -1 | 5% | -12% | 1
COc1ccc(CSc2nnc(Cc3sc(-c4ccccc4)nc3-c3ccccc3)o2)cc1 | 10µM* | -4% | -3 | 1% | -5%[57.5 µM] | 1
CCCCN(c1nc2ccccc2nc1Cl)S(=O)(=O)c1ccc(C)cc1 | 10µM* | 0% | 3 | 16% | -25% | -1
O=C(Nc1ccc(Cl)c(S(=O)(=O)N2CCOCC2)c1)c1ccc2c(c1)OCCO2 | -28% | -20% | -6 | 2% | -32% | 1
CCOC(=O)C1(N(CC)CC)Sc2cc(C)ccc2NC1=O (stereo not given) | 6.3µM* | ? | 4 | 4% | i | 2
CCOC(=O)C(NC(=O)c1ccccc1Cl)(Nc1ccc(C)c(C)c1)C(F)(F)F (stereo not given) | -29% | -11% | 0 | -4% | 0% | -1
Cc1ccc(S(=O)(=O)c2cn(C)c3cc(N4CCN(C)CC4)c(F)cc3c2=O)c(C)c1 | 51% | ? | -8 | 0% | i | 1
Cc1ccc(-c2cn3nc(-c4ccccc4)c(-c4ccccc4)nc3n2)cc1 | -2% | 237% | 3 | 10% | i | 4
c1ccc(COc2ncnc3c2ncn3CCCNCC(c2ccccc2)c2ccccc2)cc1 | ? | 11µM* | . | -8% | -27% | .
COc1ccc(C(=O)CN2CCN(c3ccc(F)cc3)CC2)cc1 | -16% | 4% | -7 | 0% | -33% | 1
Cc1ccc(CN(C)C(=O)c2ccccc2Sc2ccccc2C#N)cc1 | 10µM* | 2% | -8 | 6% | -23% | 1
O=C(CN1c2ccccc2Sc2ccccc21)NNC(=O)Nc1cccc(Cl)c1 | 3.5µM* | ? | 1 | 5% | -27% | 0
Cc1ccc(C(=O)Nc2ccccc2N2CCCCC2)cc1S(=O)(=O)N1CCOCC1 | ? | -3% | . | 1% | -12% | .
SMILES | GLP-1R inv ag | HEK293 tox | TRHR enhancer | GLP1R ag | PTHR1 agonist | TRHR agonist
Cc1cc(=O)oc2cc(OCC(=O)N3CCN(c4ccccc4)CC3)c(Cl)cc12 | -7% | -11% | 6 | -1% | i | 0
Cc1ccc(S(=O)(=O)N2CCN(C)CC2)cc1[N+](=O)[O-] | 4% | 4% | -5 | -6% | i | 1
CCCC(CC)Sc1nc2c([nH]1)c(=S)n(C)c(=O)n2C (stereo not given) | ? | 0.89µM* | . | 3% | -32% | .
O=C(c1cccs1)c1cn(CCOc2ccccc2F)c2ccccc12 | 2% | 4% | 6 | . | -42% | 0
Cc1occc1-c1nnc(SCC(=O)Nc2ccccc2)n1CCc1ccccc1 | 11µM* | -14% | -13 | 1% | i | -2
O=C(CSc1nnc(-c2ccncc2)o1)Nc1ccccc1Cl | 6% | -6% | -1 | 0% | i | 1
COc1ccc(OC)c(NC(=O)CSc2nnc(C3CCCCC3)n2N)c1 | -7% | 7% | -1 | 12% | i | 0
CCCCCNC(=O)C1C(=O)Nc2ccccc2C(=O)N1c1c(C)cccc1C (stereo not given) | 23% | -12% | . | . | i | .
O=C(CCc1ccc(S(=O)(=O)NC2CCCCC2)cc1)N(Cc1ccccc1)Cc1ccccc1 | 8.9µM* | -1% | -8 | -4% | -6%[57.5 µM] | 2
CCc1ccc(NC(=O)c2ccc(F)c(S(=O)(=O)NCCc3ccc(OC)c(OC)c3)c2)cc1 | 10µM* | -20% | -5 | . | -90% | 0
CN1CCN(C(=O)CCS(=O)(=O)c2cc3c(cc2Cl)NC(=O)CO3)CC1 | 14% | 13% | 39* | -5% | 5% | 0
O=C(OCC(=O)N1CCOCC1)c1ccccc1Cc1ccccc1 | -29% | 6% | 0 | -10% | -3% | 0
O=C(Nc1nnc(-c2ccccc2)o1)c1nc2ccccc2s1 | ? | 12% | -8 | -2% | -19% | 31*
Cn1nnc2cc(NC(=O)Nc3cccc(Cl)c3)ccc21 | 0% | -4% | 7 | 3% | i | 1
COc1cccc(Nc2nnc(-c3cc4ccc(O)cc4oc3=O)s2)c1 | 4% | 39% | 5 | . | i | 70*
Cn1c(CNC(=O)c2ccccc2)nnc1SCC(=O)Nc1nccs1 | 0% | 16% | -1 | -2% | 0% | 0

Assay outcomes deposited in PubChem BioAssay by National Center for Advancing Translational Sciences (NCATS).
